Reference: PubChem BioAssay (Tox21)
Several values for one entry are separate records, joined by “and”; a condition that tells them apart may be missing. Equal values may be shown once. Records with an inconclusive call do not appear. The source holds several records for some structures; these can differ, active in one and inactive in another. Activity calls are given as the source filed them. Unless noted, calls follow the shape of the dose curve; as a rule, active = well fitted curve in the direction sought with a large enough effect in the repeat runs; inconclusive = weak or mixed curves; inactive = no such curve, though single readings can be large; an effect the other way counts as inactive or inconclusive.

How the values were obtained:
[1] = qHTS assay to identify small molecule agonists of the hypoxia (HIF-1) signaling pathway - cell viability counter screen (AID 1224844; calls by dose curve; also: nearly all actives have a fitted effect of over 50% in size; also: potency is read from the fitted curve at half-maximal effect)
How it was run: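 Luminescent ATP content (CellTiter-Glo, 30 min, room temperature) served as the viability measure in HRE-bla ME-180 cells exposed to compounds for 17 hrs in low-serum medium (0.5% dialyzed FBS).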

[2] = qHTS assay to identify small molecule agonists of H2AX (AID 1224845; active = well fitted activation curve with a large enough effect in the signal ratio in the repeat runs, not every such curve was filed as active; the % refers to the signal ratio)
How it was run: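 Wild-type CHO-K1 cells, plated overnight, exposed 3hr at 37C to 15 concentrations (0.76% DMSO final). Lysed, then HTRF anti-pH2AX (S139) cryptate and anti-H2AX-d2 antibodies, 24 hr room temperature; 665/620 nm emission read.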

[3] = qHTS assay to identify small molecule agonists of the hypoxia (HIF-1) signaling pathway (AID 1224846; active = well fitted activation curve with a large enough effect in the signal ratio in the repeat runs, not every such curve was filed as active; the % refers to the signal ratio)
How it was run: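 Measured by blue/green FRET after loading CCF4-AM: beta-lactamase expressed from a hypoxia response element in ME-180 cells. Test agents were delivered in DMSO and left 17 hrs; cells had been plated 5 hrs earlier in low-serum (0.5% dialyzed FBS) medium.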

[4] = qHTS assay to identify small molecule agonists of H2AX - cell viability counter screen (AID 1224847; calls by dose curve; also: nearly all actives have a fitted effect of over 30% in size; also: potency is read from the fitted curve at half-maximal effect; as to activity change, negative = cytotoxicity: top concentration of the series differs between compounds)
How it was run: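 Read-out: CellTiter-Glo luminescence, 30 min RT. Cells: wild-type CHO-K1, 1000/well, 10% FBS, plated overnight at 37C. Treatment: 15 concentrations, 3 hr, 37C, 0.76% DMSO.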

[5] = qHTS assay to identify small molecule antagonists of the estrogen related receptor (ERR) signaling pathway from Tox21 library (AID 1224848); also: nearly all actives have a fitted effect of over 50% in size; also: potency is read from the fitted curve at half-maximal effect
How it was run: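 Luminescent reporter read-out (ONE-Glo) from NTP's ERR cell line after 18 h treatment at 37 C with DMSO-dissolved Tox21 compounds; cells pre-plated 6 h beforehand at 2,000 per well.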

[6] = qHTS assay to identify small molecule agonists of the estrogen related receptor (ERR) signaling pathway from Tox21 library (AID 1224849; calls by dose curve; also: nearly all actives have a fitted effect of over 15% in size); settings: ERR reporter cell line, ONE-Glo luciferase, 18 h
How it was run: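 We plated ERR reporter cells, waited 6 h, added compounds in DMSO by pin tool and incubated them 18 h at 37 C. ONE-Glo was then added and luminescence read after 30 min.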

[7] = qHTS RealTime-Glo MT Cell Viability Assay in HepG2 cells - 24 hour (AID 1224867); also: nearly all actives have a fitted effect of over 50% in size; also: potency is read from the fitted curve at half-maximal effect
How it was run: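 Cells + NanoLuc/prosubstrate dispensed (600 cells/well) → 5 h at 37 C/5% CO2 → compounds in DMSO transferred → 40 h incubation at 37 C, luminescence read at 0, 8, 16, 24, 32, 40 h.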

[8] = qHTS RealTime-Glo MT Cell Viability Assay in HEK293 cells - 32 hour (AID 1224868); also: nearly all actives have a fitted effect of over 50% in size; also: potency is read from the fitted curve at half-maximal effect; as to activity change, negative = cytotoxic: top concentration of the series differs between compounds
How it was run: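 Tox21 10K qHTS, HEK293, 600 cells/well, RealTime-Glo reagent co-dispensed with cells; 5 h preincubation, compound by pintool, 37 C, luminescence at 0–40 h.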

[9] = qHTS RealTime-Glo MT Cell Viability Assay in HepG2 cells - 40 hour (AID 1224870); also: nearly all actives have a fitted effect of over 50% in size; also: potency is read from the fitted curve at half-maximal effect
How it was run: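 HepG2 cells (600/well) mixed with RealTime-Glo MT reagent, settled 5 h at 37 C/5% CO2 before compound addition. Nonlytic NanoLuc luminescence from viable-cell prosubstrate reduction read repeatedly during 40 h treatment at 37 C.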

[10] = A CellTox Green Cytotoxicity Assay to monitor cytotoxicity in HEK293 cells - 0 hour (AID 1224869); also: nearly all actives have a fitted effect of over 50% in size
How it was run: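 Each value comes from one timepoint of a single continuous run in which HEK293 cells with CellTox Green were exposed to compound for up to 40 h at 37 C, dye fluorescence rising with cell death.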

[11] = at 92.4 µM (top of the series) unless noted
% is scaled to controls: 0 for no effect and ±100 for the full control effect.

CCCCCCCCCCC=O
inactive: Potency [1] | Potency [2] | Potency [3] | Potency [4] | Potency [5] | activity change, positive = activation [6, 11] 0.203% | Potency [7] | Potency [8] | Potency [9]

CCC(C)(C)C1CCCCC1OC(C)=O (stereo not drawn)
inactive: Potency [1] | Potency [2] | Potency [3] | Potency [4] | Potency [5] | activity change, positive = activation [6, 11] -0.855% | Potency [7] | Potency [8] | Potency [10] | Potency [9]

O=C(O)c1c(Cl)cccc1Cl
inactive: Potency [1] | Potency [2] | Potency [3] | Potency [4] | Potency [7] | Potency [8] | Potency [10] | Potency [9]

CCCC/C=C/CCCCO
inactive: Potency [1] | Potency [2] | Potency [3] | Potency [4] | Potency [7] | Potency [8] | Potency [10] | Potency [9]

CCCCCCCCCCCCCCCS(=O)(=O)Oc1ccccc1
inactive: Potency [1] | Potency [2] | Potency [3] | Potency [4] | Potency [7] | Potency [8] | Potency [10] | Potency [9]

COC(=O)c1cc(Cl)ccc1OC
inactive: Potency [1] | Potency [2] | Potency [3] | Potency [4] | Potency [7] | Potency [8] | Potency [10] | Potency [9]

Cc1c(C)c2c(c(C)c1O)CCC(C)(COc1ccc(CC3SC(=O)NC3=O)cc1)O2 (stereo not drawn)
inactive: Potency [1] | Potency [2] | Potency [3] | Potency [4] | Potency [7] | Potency [10] | Potency [9]
active: Potency [8] 38.9 µM

O=C1c2ccccc2Cc2ccccc21
inactive: Potency [1] | Potency [2] | Potency [3] | Potency [4] | activity change, positive = activation [6, 11] -18.6% | Potency [7] | Potency [10] | Potency [9]

CC(NN)c1ccccc1 (stereo not drawn)
inactive: activity change, negative = cytotoxicity [1] 1.2% [at 15.8 µM] | activation (H2AX phosphorylation) [2] -2.63% [at 31.6 µM] | activation [3] -1.03% [at 15.8 µM] | Potency [4] | activity change, negative = cytotoxicity [7] 1.66% [at 15.8 µM] | activity change, negative = cytotoxic [8] 1.03% [at 15.8 µM] | cytotoxicity [10] -1.54% [at 15.8 µM] | activity change, negative = cytotoxic [9] -0.13% [at 15.8 µM]

C[C@H]1[C@H]2CC[C@H]3[C@@H]4CC=C5C[C@@H](N(C)C)CC[C@]5(C)[C@H]4CC[C@]23CN1C
inactive: Potency [1] | Potency [2] | Potency [3] | Potency [4] | Potency [5] | Potency [10] | Potency [9]

CNC(=O)c1ccccc1
inactive: Potency [1] | Potency [2] | Potency [3] | Potency [4] | Potency [7] | Potency [8] | Potency [10] | Potency [9]

C1CCCC1
inactive: Potency [1] | Potency [2] | Potency [3] | Potency [4] | Potency [5] | activity change, positive = activation [6, 11] 9.59% | Potency [8] | Potency [10] | Potency [9]

OCCCCCCCCCCCCBr
inactive: Potency [2] | Potency [3] | Potency [7] | Potency [10] | Potency [9]
active: Potency [1] 44.3 µM | Potency [4] 102 µM | Potency [8] 9.92 µM

Nc1c(Cl)cc(Cl)cc1Cl
inactive: Potency [1] | Potency [2] | Potency [3] | Potency [4] | Potency [7] | Potency [8] | Potency [10] | Potency [9]

N#CC1(c2ccc(F)cc2)CCC(=O)CC1
inactive: Potency [1] | Potency [2] | Potency [3] | Potency [4] | Potency [5] | activity change, positive = activation [6, 11] 6.11% [at 42.5 µM] | Potency [7] | Potency [8] | Potency [10] | Potency [9]

COc1cc(/C=C/C(=O)O[C@H]2CC[C@]34C[C@]35CC[C@]3(C)[C@@H]([C@H](C)CCC=C(C)C)CC[C@@]3(C)[C@@H]5CC[C@H]4C2(C)C)ccc1O
inactive: Potency [1] | Potency [2] | Potency [3] | Potency [4] | Potency [5] | Potency [8] | Potency [10] | Potency [9]

CN(C)CCCOC1(Cc2ccccc2)CCCCCC1
inactive: Potency [1] | Potency [2] | Potency [3] | Potency [4] | Potency [7] | Potency [8] | Potency [10] | Potency [9]

NC(=O)NS(=O)(=O)c1ccc(N)cc1
inactive: Potency [1] | Potency [2] | Potency [3] | Potency [4] | Potency [7] | Potency [8] | Potency [10] | Potency [9]

COC(=O)C1=C(C)NC(C)=C(C(=O)OCC(C)C)C1c1ccccc1[N+](=O)[O-] (stereo not drawn)
inactive: Potency [2] | Potency [3] | activity change, positive = activation ([6]; at 42.5 µM (top of the series)) -46.2% | activity change, positive = activation ([6]; at 92.4 µM (top of the series)) -62.2% | Potency [10]
active: Potency [1] 49 µM | Potency [5] 12.2 µM and 21.1 µM | Potency [7] 49 µM | Potency [8] 21.9 µM
49 µM (active) and inactive: Potency [9]
127 µM (active) and inactive: Potency [4]

Cc1ccc(O)c(C(C)(C)C)c1
inactive: Potency [1] | Potency [2] | Potency [3] | Potency [7] | Potency [8] | Potency [10] | Potency [9]
active: Potency [4] 89.6 µM
